{"source": "PubChem BioAssay AID602296", "about": "(Broad Institute, 2012)", "note": "Screen size: about 2,000 compounds; about 190 (9.5%) were called active. Roughly 14% stayed inconclusive and do not appear here. The list is a sample of the results. Values without a mark were called inactive.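 How the source made its calls: active means fitted activation curve crossing 40% at a concentration no higher than the sample's top valid tested dose; inconclusive means flat fitted curve at 30% to 70% activation, or poor curve fit; inactive means signal decrease, flat curve within 30%, or the rest.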", "data": [{"assay": "sustained heat shock response element induction – cell-based, mouse, luciferase, cherry-pick, dose, confirmation (AID 602296);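 further: test compounds applied by themselves with no MG132 co-treatment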", "settings": "NIH3T3-HGL HSF-1 response element luciferase, 48 h; series mostly up to 26 µM; activation: at the top concentration", "units": {"activation": "%"}, "values": [{"smiles": "COc1cc(-c2nc(-c3ccc4c(c3)-c3ccccc3S4(=O)=O)c(-c3ccccc3)[nH]2)cc(OC)c1O", "activation": -40.3}, {"smiles": "CCC(=O)Nc1c(S(=O)(=O)c2ccccc2)c2nc3ccccc3nc2n1C(C)c1ccccc1", "note": "(stereo not given)", "activation": -20.5}, {"smiles": "CCOc1cc(/C=C2/C(=O)ON=C2C)ccc1OCc1ccc(F)cc1", "activation": 44.8}, {"smiles": "O=C(CSc1ncn[nH]1)c1cccc([N+](=O)[O-])c1", "activation": -0.937}, {"smiles": "COc1cc(-c2nnc3sc(Cc4ccc(Cl)cc4)nn23)cc(OC)c1OC", "activation": -27.6}, {"smiles": "O=C(CN(C(=O)c1csnn1)c1ccc(F)c(Cl)c1)NCc1ccc(F)cc1", "activation": -5.21}, {"smiles": "CC(C)(C)Cc1nc2ccccc2n1CCc1ccccc1", "activation": -18.4}, {"smiles": "COC(=O)c1ccc(CSc2nc3ccccc3c(=O)n2CC(C)C)o1", "activation": 11}, {"smiles": "CC(c1ccc(F)cc1)n1c(Cn2ncc3ccccc3c2=O)n[nH]c1=S", "note": "(stereo not given)", "activation": 12.2}, {"smiles": "OC(CNCc1ccco1)Cn1c2ccc(Br)cc2c2cc(Br)ccc21", "note": "(stereo not given)", "activation": 3.97}, {"smiles": "COc1ccccc1N1CCN(C(=O)c2ccc3c(=O)n(Cc4ccco4)c(=S)[nH]c3c2)CC1", "activation": 4.32}, {"smiles": "CCCCNC(=S)N(Cc1ccco1)Cc1cc2cc3c(cc2[nH]c1=O)OCCO3", "activation": -47}, {"smiles": "O=C1N/C(=C\\c2ccc(O)cc2)C(O)=C1C=NCc1ccccc1", "activation": -52}, {"smiles": "Cc1cccc(C(C#N)c2ccc(Cl)nn2)c1", "note": "(stereo not given)", "activation": 5.31}, {"smiles": "COc1ccc2[nH]c(C)c(CCNc3ccc(C(F)(F)F)cc3[N+](=O)[O-])c2c1", "activation": -55.4}, {"smiles": "O=S(=O)(c1ccccc1)c1ncc(C(F)(F)F)cc1Cl", "activation": -104}, {"smiles": "O=C(CCCn1c(=S)[nH]c2ccc(Br)cc2c1=O)NCC1CCCO1", "note": "(stereo not given)", "activation": 2.17}, {"smiles": "COc1ccc(C(=O)N(C)CC(O)c2ccccc2)cc1OC1CCN(C(C)=O)CC1", "note": "(stereo not given)", "activation": -5.01}, {"smiles": "O=C1c2ccccc2-c2onc3ccc(N4CCCC4)c1c23", "activation": 26.1}, {"smiles": "COC(=O)Cc1ccc(NC(=O)c2ccc(C)c(C)c2)cc1", "activation": -71.3}, {"smiles": "CCOC(=O)c1c(S(=O)(=O)NCC2CCN(CCc3cccs3)CC2)c(C)n(C)c1C", "activation": 5.71}, {"smiles": "Cc1nn(C)c(Oc2ccccc2)c1CCNS(=O)(=O)c1ccc(Cl)cc1", "activation": -52.3}, {"smiles": "CN1C(=O)C2(c3ccccc31)N(C)CC(c1ccccn1)C21SC(=S)N(Cc2ccco2)C1=O", "note": "(stereo not given)", "activation": -66.3}, {"smiles": "COC(=O)C1=C(C)NC(=S)NC1c1ccc(-c2cccc(Cl)c2)o1", "note": "(stereo not given)", "activation": -17.3}, {"smiles": "Cc1ccc(C(c2c(C)nn(-c3ccccc3)c2N)c2c(C)nn(-c3ccccc3)c2N)cc1", "activation": -5.45}, {"smiles": "COc1cc(CNC2CCCC2)cc(OC)c1", "activation": 2.54}, {"smiles": "CCn1c(SCC(=O)N2CCOCC2)nc2oc3c(Cl)cc(Cl)cc3c(=O)c2c1=O", "activation": 7.32}, {"smiles": "CC(=O)c1ccc(NC(=O)CCCN2C(=O)/C(=C/C(C)=C/c3ccccc3)SC2=S)cc1", "activation": -9.9}, {"smiles": "Cc1noc(C)c1COC(=O)c1ccccc1Oc1ccccc1", "activation": -13.4}, {"smiles": "CCc1nnc(NC(=O)C(NC(=O)c2ccccc2Cl)C(C)C)s1", "note": "(stereo not given)", "activation": -4.42}, {"smiles": "COC(=O)c1sccc1NC(=O)Nc1cccc(F)c1", "activation": -0.711}, {"smiles": "Cc1cc(SCC(=O)N/N=C/c2ccc(O)c(O)c2)c(C)cc1Br", "activation": -70.1}, {"smiles": "Cn1c(SCc2cccc(C(F)(F)F)c2)nnc1-c1ccco1", "activation": 6.26}, {"smiles": "Clc1ccc(CSc2nnc(-c3sccc3-n3cccc3)o2)cc1", "activation": -42.5}, {"smiles": "Fc1ccc(Sc2ccccc2CNC2=NCCN2)cc1", "activation": -23.8}, {"smiles": "O=S(=O)(c1ccc(Cl)c(NC(=S)N/N=C/c2ccc(O)cc2)c1)N1CCOCC1", "activation": -6.39}, {"smiles": "O=c1c(Cl)cc(Cl)nn1-c1ccccc1", "activation": -99.9}, {"smiles": "CCc1cc2c(SCC#N)ncnc2s1", "activation": 11.3}, {"smiles": "CCOC(=O)CC(NC(=O)C1c2ccccc2Oc2ccccc21)c1ccccc1Cl", "note": "(stereo not given)", "activation": -4.99}, {"smiles": "COc1cccc(-c2c(C#N)c(N)nc3c2c(C)nn3-c2ccccc2)c1O", "activation": -40.7}, {"smiles": "O=C(COC(=O)/C=C/c1cccc([N+](=O)[O-])c1)NCc1ccco1", "activation": -2.07}, {"smiles": "CN(C)c1ccc(C(CNC(=O)c2ccccc2)c2c[nH]c3ccccc23)cc1", "note": "(stereo not given)", "activation": -28.5}, {"smiles": "CCOC(=O)CC1C(=O)NCCN1S(=O)(=O)c1cc(Cl)c(Cl)cc1Cl", "note": "(stereo not given)", "activation": 9.36}, {"smiles": "O=C(CCC1CCCC1)N=C1SC2CS(=O)(=O)CC2N1c1ccccc1F", "note": "(stereo not given)", "activation": 0.463}, {"smiles": "S=c1nc(SCc2ccccc2)[nH]c2ccccc12", "activation": 2.98}, {"smiles": "O=C(Nc1ccc(OCC(F)(F)C(F)F)c(C(F)(F)F)c1)c1ccccc1O", "activation": -78.6}, {"smiles": "CC(C)N(Cc1ccccc1)C(=O)COC(=O)/C=C/c1cnc2ccccc2n1", "activation": 10.3}, {"smiles": "CCN(CCCNC(=O)CCCN1C(=O)COc2ccc(C)cc21)c1cccc(C)c1", "activation": -34.6}, {"smiles": "Cc1ccc(C)c(NC(=O)CS(=O)(=O)c2cn(C)c3ccccc23)c1", "activation": -5.97}, {"smiles": "Cc1ccc(NC2OC(CO)C(O)C2O)cc1[N+](=O)[O-]", "note": "(stereo not given)", "activation": 5.31}, {"smiles": "COc1cccc(/C=N/Nc2ccc([N+](=O)[O-])cn2)c1O", "activation": -99.1}, {"smiles": "CCCC(=O)O/N=C(\\c1ccccc1)c1ccncc1", "activation": -17.2}, {"smiles": "COc1ccc(C)cc1NC(=O)CSc1nnc(COc2ccc(Cl)cc2)n1Cc1ccco1", "activation": -95.2}, {"smiles": "Cc1nc2ccccc2n1CC(O)COCC1CC=CCC1", "note": "(stereo not given)", "activation": -34.1}, {"smiles": "Cc1cccc(-[n+]2c(C)cc(C)c3c(=O)[nH]c(=O)[nH]c32)c1", "activation": 2.83}, {"smiles": "O=C1CSC(=S)N1/N=C/c1cccc(C(F)(F)F)c1", "activation": 19}, {"smiles": "CN(C)CCCCNCCCNC(=O)/C=N\\O", "activation": 12.4}, {"smiles": "CN(c1cccc(NC(=O)CN(c2cccc(Cl)c2)S(=O)(=O)c2ccc(Cl)cc2)c1)S(C)(=O)=O", "activation": -55.2}, {"smiles": "CC1CN(C(=O)CS(=O)(=O)Cc2ccccc2)CC(C)O1", "note": "(stereo not given)", "activation": 5.95}, {"smiles": "Cc1ccc(C(=O)/C=C/c2cc(Br)cc(Br)c2O)o1", "activation": 2.94}, {"smiles": "Cc1c(-n2cc(C(=O)c3ccccc3O)cc(C#N)c2=O)c(=O)n(-c2ccccc2)n1C", "activation": 11.6}, {"smiles": "O=C(/C=C/c1ccc(Cl)cc1Cl)N(Cc1ccccc1)C1CCS(=O)(=O)C1", "note": "(stereo not given)", "activation": -14.7}, {"smiles": "OCC1(Cc2cccc(C(F)(F)F)c2)CCN(Cc2cc3ccccc3o2)CC1", "activation": -20.1}, {"smiles": "Cc1ccc(S(=O)(=O)c2c(N)n(-c3ccccc3)c3nc4ccccc4nc23)cc1", "activation": 8.69}, {"smiles": "CN(CC(=O)Nc1ccccc1Cl)CC(=O)Nc1c(F)cccc1F", "activation": -16}]}]}
